# Data published in PubChem BioAssay (NCATS).
# Several values for one entry are separate records, joined by “and”; a condition that tells them apart may be missing. Equal entries are not always repeated. Records with an inconclusive call do not appear. A number with no mark means an inactive call. Activity calls are given as the source filed them. Calls follow the shape of the dose curve; as a rule, active = well fitted curve in the direction sought with a large enough effect; inconclusive = small, poorly fitted or top-dose-only effect, or another doubt; inactive = no such curve, though single readings can be large; an effect the other way counts as inactive or inconclusive.
# Biological target: Cytochrome P450 3A7 (Homo sapiens) (UniProt P24462)
# Sequence (P24462 whole entry, looked up): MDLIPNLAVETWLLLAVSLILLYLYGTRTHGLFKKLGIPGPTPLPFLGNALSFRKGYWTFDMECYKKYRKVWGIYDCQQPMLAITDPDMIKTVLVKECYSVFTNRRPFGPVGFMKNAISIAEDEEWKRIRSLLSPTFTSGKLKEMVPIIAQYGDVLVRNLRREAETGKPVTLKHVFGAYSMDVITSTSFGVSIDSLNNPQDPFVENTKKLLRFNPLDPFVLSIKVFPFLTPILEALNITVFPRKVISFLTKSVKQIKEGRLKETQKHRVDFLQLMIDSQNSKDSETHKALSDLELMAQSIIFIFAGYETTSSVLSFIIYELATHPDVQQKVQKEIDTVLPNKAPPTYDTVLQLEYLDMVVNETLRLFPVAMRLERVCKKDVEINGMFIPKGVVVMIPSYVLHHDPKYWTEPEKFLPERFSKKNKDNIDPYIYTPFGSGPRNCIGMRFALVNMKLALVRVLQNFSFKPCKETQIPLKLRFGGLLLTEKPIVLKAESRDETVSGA
# Assay: Cytochrome P450 family 3 subfamily A member 7 (CYP3A7) small molecule antagonists: luciferase biochemical qHTS assay (AID 1963596); as to activity change, negative = inhibition: % is scaled to controls: 0 for no effect and ±100 for the full control effect
# Details: P450-Glo CYP3A7 enzyme luminescence, 1 h; series mostly up to 57.4 µM; activity change, negative = inhibition: at the top concentration
# How it was run: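 Enzyme-substrate mix + cpd (DMSO), 10 min RT; + NADPH regen system, 1 h RT; + luciferin detection reagent, 20 min RT; luminescence read. Proluciferin substrate, P450-Glo format, 1536-well qHTS.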
# Also: nearly all actives have a fitted effect of over 40% in size.
# Potency is read from the fitted curve at half-maximal effect.
SMILES,"activity change, negative = inhibition",Potency
O=P1(N(CCCl)CCCl)NCCCO1 (stereo not drawn),-6.41%,–
CN1[C@@H]2CC[C@H]1CC(OC(=O)c1cc(Cl)cc(Cl)c1)C2 (stereo partly drawn),4.29%,–
CC1OC(C)OC(C)O1 (stereo not drawn),0.513%,–
CCCN(CCC)c1c([N+](=O)[O-])cc(S(N)(=O)=O)cc1[N+](=O)[O-],–,1.12 µM (active)
C[C@@H]1CN(C2CCC(C#N)(c3ccc(F)cc3)CC2)CC[C@]1(C(=O)O)c1ccccc1 (stereo partly drawn),4%,–
COC(=O)[C@@H](N)CCCN/C(N)=N/[N+](=O)[O-],3.11%,–
CCC1(c2ccccc2)CCC(=O)NC1=O (stereo not drawn),40.5%,–
CC(C)NCC(O)c1ccc([N+](=O)[O-])cc1 (stereo not drawn),-1.82%,–
C[C@H]1C(=O)O[C@@H]2CCN3CC=C(COC(=O)[C@](C)(O)[C@]1(C)O)[C@H]23,-23.6%,–
CCN(CC)CCOC(=O)C(O)(c1ccccc1)c1ccccc1,-27.8%,–
COc1ccccc1N1CCNCC1,9.4%,–
C[C@@H](C1CC[C@@]2(O)C3=CC(=O)[C@@H]4C[C@@H](O)[C@@H](O)C[C@]4(C)[C@H]3CC[C@]12C)[C@H](O)CCC(C)(C)O (stereo partly drawn),-12.5%,–
C=CCN1CC[C@]23c4c5ccc(O)c4O[C@H]2C(=O)CC[C@@]3(O)[C@H]1C5,-0.405%,–
CCS(=O)(=O)C(C)(C)S(=O)(=O)CC,-13.3%,–
CC(CC(C(N)=O)(c1ccccc1)c1ccccc1)N(C)C (stereo not drawn),-1.42%,–
C[C@@H]1O[C@@H](O[C@H]2C[C@@H](O)[C@]3(CO)[C@H]4[C@H](O)C[C@]5(C)[C@@H](C6=CC(=O)OC6)CC[C@]5(O)[C@@H]4CC[C@]3(O)C2)[C@H](O)[C@H](O)[C@H]1O,8.34%,–
O=C(O)c1ccc(=O)[nH]c1,19.6%,–
O=C1CC[C@@]2(O)[C@H]3Cc4ccc(O)c5c4[C@@]2(CCN3CC2CC2)[C@H]1O5,-0.973%,–
ClCCN1CCCC1,-1.66%,–
CCNc1nc(Cl)nc(NCC)n1,-22.5%,–

SMILES,"activity change, negative = inhibition",Potency
CN[C@@H](C)[C@H](O)c1ccccc1,13.6%,–
COC(=O)C1=CCCN(C)C1,0.836%,–
CC1NCCOC1c1ccccc1 (stereo not drawn),-16.9%,–
CCC(C(N)=O)N1CCCC1=O (stereo not drawn),7.55%,–
COP(=S)(OC)Oc1cc(Cl)c(Cl)cc1Cl,–,13.8 µM (active)
NP(N)(=O)NC(=O)c1ccc(F)cc1,-28.3%,–
CC(C)(N)Cc1ccc(Cl)cc1,-16.9%,–
NCc1cccnc1,-19.7%,–
C1CN2CCC1CC2,-0.235%,–
CCC(C)C(C)(COC(N)=O)COC(N)=O (stereo not drawn),-16.7%,–
N[C@@H]1C[C@H]1c1ccccc1,-19.8%,–
Cc1ccc(Cl)c(O)c1,-13.8%,–
NC(=O)OCCCc1ccccc1,-12.8%,–
CC[N+]1(CCOC(=O)C(O)(c2ccccc2)c2ccccc2)CCCCC1,-27.8%,–
O=C(O)COc1ccccc1,14.3%,–
NCC(CC(=O)O)c1ccc(Cl)cc1 (stereo not drawn),-9.7% [at 0.91 µM],–
O=C(CCCCl)c1ccc(F)cc1,-2.52%,–
Oc1cccc2cccnc12,-13.3%,–
O=c1[nH]oc2c1CCNC2,-8.17%,–

# Tested on: not listed separately
# Assay: Viability qHTS for spleen associated tyrosine kinase inhibitor (SYKi) naive MV4-11 cells (AID 1963823)
# Details: MV4-11 AML viability, CellTiter-Glo luminescence, 72 h; series mostly up to 45 µM; viability (% of control): at the top concentration
# How it was run: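 qHTS, SYK inhibitor-naive MV4-11; 500 cells/well; 72 hr compound exposure, 37 C; CellTiter-Glo added, 10 min RT; luminescence read.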
SMILES,Potency,viability (% of control)
O=P1(N(CCCl)CCCl)NCCCO1 (stereo not drawn),inactive,–
CN1[C@@H]2CC[C@H]1CC(OC(=O)c1cc(Cl)cc(Cl)c1)C2 (stereo partly drawn),–,87.5%
CC1OC(C)OC(C)O1 (stereo not drawn),–,86%
CCCN(CCC)c1c([N+](=O)[O-])cc(S(N)(=O)=O)cc1[N+](=O)[O-],21.7 µM (active),–
C[C@@H]1CN(C2CCC(C#N)(c3ccc(F)cc3)CC2)CC[C@]1(C(=O)O)c1ccccc1 (stereo partly drawn),–,94.8%
COC(=O)[C@@H](N)CCCN/C(N)=N/[N+](=O)[O-],–,91%
CCC1(c2ccccc2)CCC(=O)NC1=O (stereo not drawn),21.1 µM (active),–
CC(C)NCC(O)c1ccc([N+](=O)[O-])cc1 (stereo not drawn),–,69%
C[C@H]1C(=O)O[C@@H]2CCN3CC=C(COC(=O)[C@](C)(O)[C@]1(C)O)[C@H]23,–,77.6%
CCN(CC)CCOC(=O)C(O)(c1ccccc1)c1ccccc1,–,75.4%
COc1ccccc1N1CCNCC1,–,91.5%
C[C@@H](C1CC[C@@]2(O)C3=CC(=O)[C@@H]4C[C@@H](O)[C@@H](O)C[C@]4(C)[C@H]3CC[C@]12C)[C@H](O)CCC(C)(C)O (stereo partly drawn),–,69.5%
C=CCN1CC[C@]23c4c5ccc(O)c4O[C@H]2C(=O)CC[C@@]3(O)[C@H]1C5,–,74.2%
CCS(=O)(=O)C(C)(C)S(=O)(=O)CC,–,89.3%
CC(CC(C(N)=O)(c1ccccc1)c1ccccc1)N(C)C (stereo not drawn),–,84.5%
C[C@@H]1O[C@@H](O[C@H]2C[C@@H](O)[C@]3(CO)[C@H]4[C@H](O)C[C@]5(C)[C@@H](C6=CC(=O)OC6)CC[C@]5(O)[C@@H]4CC[C@]3(O)C2)[C@H](O)[C@H](O)[C@H]1O,119 nM (active) and 79.6 nM (active) and 46.8 nM (active),–
O=C(O)c1ccc(=O)[nH]c1,–,95.7%
O=C1CC[C@@]2(O)[C@H]3Cc4ccc(O)c5c4[C@@]2(CCN3CC2CC2)[C@H]1O5,inactive,–
ClCCN1CCCC1,–,92.7%
CCNc1nc(Cl)nc(NCC)n1,–,82.5%

SMILES,Potency,viability (% of control)
CN[C@@H](C)[C@H](O)c1ccccc1,–,76.3%
COC(=O)C1=CCCN(C)C1,–,93.1%
CC1NCCOC1c1ccccc1 (stereo not drawn),–,105%
CCC(C(N)=O)N1CCCC1=O (stereo not drawn),–,107%
COP(=S)(OC)Oc1cc(Cl)c(Cl)cc1Cl,–,77.7%
NP(N)(=O)NC(=O)c1ccc(F)cc1,–,67.2%
CC(C)(N)Cc1ccc(Cl)cc1,–,63.2%
NCc1cccnc1,–,79.8%
C1CN2CCC1CC2,–,83.9%
CCC(C)C(C)(COC(N)=O)COC(N)=O (stereo not drawn),–,90%
N[C@@H]1C[C@H]1c1ccccc1,16.6 µM (active),–
Cc1ccc(Cl)c(O)c1,–,62.7%
NC(=O)OCCCc1ccccc1,–,81.3%
CC[N+]1(CCOC(=O)C(O)(c2ccccc2)c2ccccc2)CCCCC1,–,74.1%
O=C(O)COc1ccccc1,–,79%
NCC(CC(=O)O)c1ccc(Cl)cc1 (stereo not drawn),–,90.7% [at 0.588 µM]
O=C(CCCCl)c1ccc(F)cc1,–,89.2%
Oc1cccc2cccnc12,–,70.9%
O=c1[nH]oc2c1CCNC2,–,71.9%
